Experimental data as given in the supplement of paper PMC10849652.
Targets with a hit are over-represented here; the source holds about 7,900 in all. About 0.6% of all pairs of compound and target were hits. Unmarked numbers belong to inactive results.

Legend:
Assay in all cases: log2 fold change, soluble protein after heating vs DMSO (PISA); higher = thermal stabilisation; K562 cells, 10 uM, 30 min; active = over 0.2 and 3.5 SD of the protein, either way, in both replicates (recomputed)
[1] = compound: NC(=O)Nc1cc(-c2cccc(F)c2)sc1C(=O)N[C@H]1CCCNC1
Procedure, shortened: (§1)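 K562 cells at 2×10^6 cells/mL were treated with 10 μM compound for 30 min. Aliquots were heated for 3 min across 48°C-58°C, pooled, and extracted in PBS with 0.5% NP-40 at 4°C; soluble protein was the supernatant after 21,000xg for 90 min. Soluble protein was quantified by TMTpro 16plex LC-MS/MS with channel sums equalised, and reported as log2 fold change in thermal stability against DMSO controls, with values from duplicates.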

[2] = compound: NC(=O)c1cnc(N[C@@H]2CCCC[C@@H]2N)nc1Nc1cccc(-n2nccn2)c1
Procedure, shortened: as §1

[3] = compound: NC1(c2ccc(-c3nc4ccn5c(=O)[nH]nc5c4cc3-c3ccccc3)cc2)CCC1
Procedure, shortened: as §1

[4] = compound: NCC(=O)Nc1ccc(-n2nc(C(F)(F)F)cc2-c2ccc3c(ccc4ccccc43)c2)cc1
Procedure, shortened: as §1

entinostat = compound: Nc1ccccc1NC(=O)c1ccc(CNC(=O)OCc2cccnc2)cc1 [entinostat]
Procedure, shortened: as §1

vorinostat = compound: O=C(CCCCCCC(=O)Nc1ccccc1)NO [vorinostat]
Procedure, shortened: as §1

citarinostat = compound: O=C(CCCCCCNC(=O)c1cnc(N(c2ccccc2)c2ccccc2Cl)nc1)NO [citarinostat]
Procedure, shortened: as §1

silmitasertib = compound: O=C(O)c1ccc2c(c1)nc(Nc1cccc(Cl)c1)c1ccncc12 [silmitasertib]
Procedure, shortened: as §1

[5] = compound: O=C1NC(=O)C(c2cnc3ccccn23)=C1c1cn2c3c(cc(F)cc13)CN(C(=O)N1CCCCC1)CC2
Procedure, shortened: as §1

[6] = compound: c1cc(OCCN2CCCCC2)cc(-c2n[nH]c3ccc(-c4nnc[nH]4)cc23)c1
Procedure, shortened: as §1

Chain of UniProt Q1KMD3 (Q1KMD3 whole entry, looked up): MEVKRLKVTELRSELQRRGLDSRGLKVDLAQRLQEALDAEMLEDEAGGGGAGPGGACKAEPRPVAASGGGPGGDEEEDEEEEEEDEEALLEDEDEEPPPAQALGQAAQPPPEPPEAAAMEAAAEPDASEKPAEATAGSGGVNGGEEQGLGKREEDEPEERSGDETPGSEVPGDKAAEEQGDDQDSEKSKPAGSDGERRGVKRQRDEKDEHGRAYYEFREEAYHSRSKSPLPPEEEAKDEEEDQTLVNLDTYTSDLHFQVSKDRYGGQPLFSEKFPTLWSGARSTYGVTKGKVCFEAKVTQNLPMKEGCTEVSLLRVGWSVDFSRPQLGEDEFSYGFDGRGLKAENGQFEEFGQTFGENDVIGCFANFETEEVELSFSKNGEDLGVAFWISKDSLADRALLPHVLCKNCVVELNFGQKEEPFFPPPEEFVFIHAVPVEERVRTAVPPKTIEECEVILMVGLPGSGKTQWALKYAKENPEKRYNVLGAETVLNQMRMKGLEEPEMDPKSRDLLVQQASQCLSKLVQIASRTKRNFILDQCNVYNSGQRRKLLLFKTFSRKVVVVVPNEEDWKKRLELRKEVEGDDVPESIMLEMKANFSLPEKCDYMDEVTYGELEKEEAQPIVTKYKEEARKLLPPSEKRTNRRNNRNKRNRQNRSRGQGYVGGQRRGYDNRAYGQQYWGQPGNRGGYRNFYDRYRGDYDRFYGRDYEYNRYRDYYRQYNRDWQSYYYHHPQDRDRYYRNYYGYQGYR
Chain of UniProt Q00403 (Q00403 whole entry, looked up): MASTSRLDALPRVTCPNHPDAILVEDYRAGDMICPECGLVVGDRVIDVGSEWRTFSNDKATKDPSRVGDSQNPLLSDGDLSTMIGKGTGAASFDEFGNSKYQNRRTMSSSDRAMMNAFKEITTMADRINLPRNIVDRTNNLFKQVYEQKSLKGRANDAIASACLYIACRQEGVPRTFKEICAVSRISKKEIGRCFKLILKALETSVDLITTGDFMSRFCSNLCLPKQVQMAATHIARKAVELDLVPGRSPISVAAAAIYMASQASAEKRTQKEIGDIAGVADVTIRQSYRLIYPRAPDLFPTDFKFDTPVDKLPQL
Chain of UniProt P0C0S5 (P0C0S5 whole entry, looked up): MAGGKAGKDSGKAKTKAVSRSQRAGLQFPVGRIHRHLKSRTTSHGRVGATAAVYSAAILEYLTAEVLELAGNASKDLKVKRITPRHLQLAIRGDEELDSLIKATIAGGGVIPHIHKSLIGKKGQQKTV
Chain of UniProt P15260 (P15260 whole entry, looked up): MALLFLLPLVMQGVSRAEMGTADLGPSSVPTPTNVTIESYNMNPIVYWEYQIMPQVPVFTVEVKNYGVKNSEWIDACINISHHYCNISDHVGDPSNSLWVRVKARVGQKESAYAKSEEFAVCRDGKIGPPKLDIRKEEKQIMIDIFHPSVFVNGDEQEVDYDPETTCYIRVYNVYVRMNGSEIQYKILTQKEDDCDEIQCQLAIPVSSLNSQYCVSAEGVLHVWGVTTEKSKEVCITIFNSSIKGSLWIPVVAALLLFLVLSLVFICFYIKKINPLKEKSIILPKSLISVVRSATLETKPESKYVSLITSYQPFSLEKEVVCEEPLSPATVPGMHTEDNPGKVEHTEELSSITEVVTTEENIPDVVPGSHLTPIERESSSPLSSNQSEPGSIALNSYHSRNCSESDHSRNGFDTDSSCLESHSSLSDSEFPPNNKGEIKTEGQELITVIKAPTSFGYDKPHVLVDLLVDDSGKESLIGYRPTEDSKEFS
Chain of UniProt Q9Y692 (Q9Y692 whole entry, looked up): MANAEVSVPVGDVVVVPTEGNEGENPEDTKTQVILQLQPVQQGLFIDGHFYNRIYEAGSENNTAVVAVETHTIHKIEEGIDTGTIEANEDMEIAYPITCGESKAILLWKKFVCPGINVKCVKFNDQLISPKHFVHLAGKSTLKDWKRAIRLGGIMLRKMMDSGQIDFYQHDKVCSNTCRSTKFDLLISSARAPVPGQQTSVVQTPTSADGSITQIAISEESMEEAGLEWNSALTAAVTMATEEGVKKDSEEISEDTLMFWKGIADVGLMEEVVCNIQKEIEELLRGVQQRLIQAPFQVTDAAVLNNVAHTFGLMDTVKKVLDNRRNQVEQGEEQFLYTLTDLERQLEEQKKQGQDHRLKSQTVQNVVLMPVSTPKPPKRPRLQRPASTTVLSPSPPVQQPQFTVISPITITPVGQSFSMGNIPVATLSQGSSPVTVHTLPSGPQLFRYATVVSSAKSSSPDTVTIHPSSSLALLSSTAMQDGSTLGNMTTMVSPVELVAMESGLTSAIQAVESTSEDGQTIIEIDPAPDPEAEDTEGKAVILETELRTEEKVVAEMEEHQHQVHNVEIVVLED
Chain of UniProt O14976 (O14976 whole entry, looked up): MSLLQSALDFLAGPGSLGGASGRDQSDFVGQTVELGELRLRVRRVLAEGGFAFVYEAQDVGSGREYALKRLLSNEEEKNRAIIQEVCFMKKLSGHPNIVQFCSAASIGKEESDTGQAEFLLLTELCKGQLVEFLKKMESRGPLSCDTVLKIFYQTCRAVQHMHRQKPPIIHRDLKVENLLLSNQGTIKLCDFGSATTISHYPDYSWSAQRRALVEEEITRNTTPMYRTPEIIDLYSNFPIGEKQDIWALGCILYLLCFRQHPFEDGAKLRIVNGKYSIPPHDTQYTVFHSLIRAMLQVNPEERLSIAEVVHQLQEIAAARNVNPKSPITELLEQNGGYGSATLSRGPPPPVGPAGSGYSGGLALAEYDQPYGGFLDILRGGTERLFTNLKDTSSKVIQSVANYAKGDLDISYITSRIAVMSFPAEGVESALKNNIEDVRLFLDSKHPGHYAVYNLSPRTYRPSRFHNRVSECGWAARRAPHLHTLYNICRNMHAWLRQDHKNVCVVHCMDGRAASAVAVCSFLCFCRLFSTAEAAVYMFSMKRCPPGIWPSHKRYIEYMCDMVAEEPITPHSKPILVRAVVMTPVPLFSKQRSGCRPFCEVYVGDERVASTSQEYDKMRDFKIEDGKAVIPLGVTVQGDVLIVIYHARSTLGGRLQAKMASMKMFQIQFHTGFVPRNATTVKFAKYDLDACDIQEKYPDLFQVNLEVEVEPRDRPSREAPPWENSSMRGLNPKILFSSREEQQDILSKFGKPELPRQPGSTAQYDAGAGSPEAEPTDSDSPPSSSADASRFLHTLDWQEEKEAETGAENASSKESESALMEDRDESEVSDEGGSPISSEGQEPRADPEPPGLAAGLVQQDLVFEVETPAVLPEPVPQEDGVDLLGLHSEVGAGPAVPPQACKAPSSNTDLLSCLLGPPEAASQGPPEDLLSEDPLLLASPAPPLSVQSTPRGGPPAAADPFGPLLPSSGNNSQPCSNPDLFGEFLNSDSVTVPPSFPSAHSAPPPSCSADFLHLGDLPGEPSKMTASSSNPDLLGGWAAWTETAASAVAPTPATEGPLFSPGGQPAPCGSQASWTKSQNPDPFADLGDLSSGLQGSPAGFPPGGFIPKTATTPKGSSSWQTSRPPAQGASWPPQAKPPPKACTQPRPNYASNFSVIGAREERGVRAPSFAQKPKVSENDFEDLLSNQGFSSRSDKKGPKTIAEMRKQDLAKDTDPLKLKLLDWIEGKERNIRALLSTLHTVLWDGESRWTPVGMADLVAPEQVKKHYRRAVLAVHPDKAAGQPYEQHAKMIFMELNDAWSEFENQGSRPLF
Chain of UniProt Q9NRD1 (Q9NRD1 whole entry, looked up): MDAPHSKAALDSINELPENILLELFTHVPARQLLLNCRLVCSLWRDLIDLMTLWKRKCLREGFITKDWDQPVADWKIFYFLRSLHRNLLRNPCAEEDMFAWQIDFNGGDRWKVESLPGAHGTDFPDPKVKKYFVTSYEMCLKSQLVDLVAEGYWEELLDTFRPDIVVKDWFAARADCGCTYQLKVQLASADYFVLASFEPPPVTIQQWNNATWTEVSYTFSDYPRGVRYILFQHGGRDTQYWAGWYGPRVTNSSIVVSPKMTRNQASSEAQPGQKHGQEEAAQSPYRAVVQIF
Chain of UniProt Q03013 (Q03013 whole entry, looked up): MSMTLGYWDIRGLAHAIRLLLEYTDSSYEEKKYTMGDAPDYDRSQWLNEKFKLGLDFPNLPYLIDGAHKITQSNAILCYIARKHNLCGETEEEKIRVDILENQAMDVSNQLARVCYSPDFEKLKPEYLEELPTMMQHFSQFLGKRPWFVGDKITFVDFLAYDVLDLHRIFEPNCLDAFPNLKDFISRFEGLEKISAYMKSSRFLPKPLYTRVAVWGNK
Chain of UniProt Q9BTY2 (Q9BTY2 whole entry, looked up): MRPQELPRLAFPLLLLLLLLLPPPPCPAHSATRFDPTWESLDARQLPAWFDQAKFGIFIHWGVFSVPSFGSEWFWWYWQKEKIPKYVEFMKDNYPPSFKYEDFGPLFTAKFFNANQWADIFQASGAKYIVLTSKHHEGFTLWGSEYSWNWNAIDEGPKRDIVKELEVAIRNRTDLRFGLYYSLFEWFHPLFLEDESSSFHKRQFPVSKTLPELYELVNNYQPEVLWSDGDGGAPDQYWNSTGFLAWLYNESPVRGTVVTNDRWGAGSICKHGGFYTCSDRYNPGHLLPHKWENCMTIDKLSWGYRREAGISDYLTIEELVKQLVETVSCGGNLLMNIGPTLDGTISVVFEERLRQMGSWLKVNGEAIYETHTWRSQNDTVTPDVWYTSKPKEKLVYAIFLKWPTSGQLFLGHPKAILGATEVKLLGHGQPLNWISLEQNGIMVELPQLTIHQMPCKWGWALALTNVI
Chain of UniProt Q92522 (Q92522 whole entry, looked up): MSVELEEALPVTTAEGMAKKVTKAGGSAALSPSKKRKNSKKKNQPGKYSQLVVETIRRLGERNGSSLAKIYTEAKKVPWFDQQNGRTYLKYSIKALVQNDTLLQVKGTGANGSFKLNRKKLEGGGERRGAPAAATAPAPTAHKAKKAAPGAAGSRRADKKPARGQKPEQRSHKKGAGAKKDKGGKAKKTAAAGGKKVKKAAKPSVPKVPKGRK
Chain of UniProt Q16774 (Q16774 whole entry, looked up): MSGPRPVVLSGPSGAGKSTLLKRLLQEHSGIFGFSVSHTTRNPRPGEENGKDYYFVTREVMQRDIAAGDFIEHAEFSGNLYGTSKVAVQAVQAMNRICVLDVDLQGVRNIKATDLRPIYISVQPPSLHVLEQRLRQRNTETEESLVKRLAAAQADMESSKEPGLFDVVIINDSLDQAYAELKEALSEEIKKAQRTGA

| Target | log2 fold change [1] | log2 fold change [2] | log2 fold change [3] | log2 fold change [4] | log2 fold change (entinostat) | log2 fold change (vorinostat) | log2 fold change (citarinostat) | log2 fold change (silmitasertib) | log2 fold change [5] | log2 fold change [6] |
| --- | --- | --- | --- | --- | --- | --- | --- | --- | --- | --- |
| FBXO7 (UniProt Q9Y3I1) | 0.061 | -0.052 | -0.077 | -0.044 | 0.038 | 0.097 | 0.013 | 0.031 | -0.026 | -0.052 |
| H1FX (UniProt Q92522) | 0.248 | 0.165 | 0.153 | 0.118 | -0.072 | 0 | -0.122 | 0.078 | 0.227 | -0.12 |
| HNRNPUL2 (UniProt Q1KMD3) | -0.04 | 0.02 | 0.153 | 0.017 | -0.026 | -0.004 | -0.077 | 0.046 | 0.15 | -0.104 |
| GNS (UniProt P15586) | 0.002 | 0 | -0.109 | 0.01 | -0.006 | -0.036 | 0.019 | -0.026 | -0.049 | 0.003 |
| GMEB1 (UniProt Q9Y692) | 0.066 | -0.072 | -0.047 | 0.027 | 0.073 | 0.001 | 0.057 | 0.112 | -0.053 | -0.004 |
| H2AZ1 (UniProt P0C0S5) | 0.067 | 0.258 | 0.444 | -0.038 | 0.135 | 0.19 | -0.058 | 0 | 0.086 | -0.032 |
| GEMIN5 (UniProt Q8TEQ6) | -0.011 | -0.018 | -0.133 | -0.015 | 0.029 | -0.046 | -0.065 | 0.009 | -0.057 | -0.034 |
| IFNGR1 (UniProt P15260) | -0.116 | -0.068 | 0.27 | 0.051 | -0.123 | 0.058 | 0.014 | 0.055 | -0.118 | -0.086 |
| FBXO6 (UniProt Q9NRD1) | -0.009 | 0.034 | 0.366 (active) | 0.028 | 0.013 | 0.074 | 0.075 | 0.012 | -0.017 | 0.026 |
| GTF2B (UniProt Q00403) | -0.009 | -0.08 | -0.172 | -0.056 | 0.047 | 0.211 | 0.037 | 0.005 | -0.156 | 0.022 |
| GLUD1 (UniProt P00367) | -0.058 | -0.014 | -0.043 | -0.032 | -0.051 | -0.061 | -0.023 | -0.095 | 0.082 | 0.052 |
| FDPS (UniProt P14324) | 0.009 | -0.136 | -0.48 | -0.14 | 0.001 | 0.215 | 0.142 | -0.108 | -0.026 | -0.069 |
| GSTM4 (UniProt Q03013) | -0.071 | -0.046 | -0.121 | 0.023 | -0.068 | -0.013 | -0.079 | 0.137 | 0.151 | 0.199 |
| GNPAT (UniProt O15228) | 0.02 | -0.008 | -0.066 | 0 | 0.021 | -0.008 | 0.041 | -0.041 | -0.061 | -0.02 |
| HSPA8 (UniProt E9PN89) | -0.317 | -0.283 | -0.172 | -0.372 | -0.135 | -0.057 | -0.304 | 0.365 | -0.102 | -0.394 |
| HMOX2 (UniProt P30519) | -0.022 | -0.028 | -0.094 | -0.026 | 0.018 | 0.029 | 0.023 | 0 | 0.013 | -0.03 |
| FUCA1 (UniProt P04066) | 0.028 | -0.028 | -0.519 (active) | -0.03 | 0.014 | 0.015 | 0.096 | 0.019 | -0.043 | -0.372 (active) |
| HBZ (UniProt P02008) | 0.03 | -0.042 | 0 | 0.026 | 0.059 | -0.022 | 0.027 | -0.019 | -0.055 | -0.018 |
| GALK1 isoform 2 (UniProt P51570) | 0.357 (active) | 0.066 | -0.087 | 0.141 | 0.171 | 0.094 | 0.111 | -0.063 | 0.049 | 0.11 |
| GPD1 (UniProt P21695) | 0.067 | 0 | 0.059 | -0.067 | -0.068 | -0.035 |  | -0.16 | -0.157 |  |
| HDGFL2 (UniProt Q7Z4V5) | -0.273 (active) | -0.05 | -0.022 | -0.052 | -0.139 | 0.024 | -0.032 | 0.033 | -0.093 | -0.018 |
| GAK (UniProt O14976) | 1.52 | 0.465 | 0.145 | 1.4 | -0.072 | -0.01 | -0.244 | 0.607 | 0.236 | 0.687 |
| GLCCI1 (UniProt Q86VQ1) | -0.12 | 0.03 | -0.024 | 0.102 | 0.056 | 0.158 | 0.002 | -0.042 | 0.01 | -0.088 |
| FOXK1 (UniProt P85037) | 0.497 | 0.201 | 0.38 | 0.096 | 0 | -0.15 | 0.023 | 0.512 | -1.33 (active) | -0.031 |
| HIP1 (UniProt O00291) | -0.038 | 0.035 | 0.032 | 0.038 | -0.061 | -0.013 | 0.072 | -0.123 | -0.146 | 0.06 |
| GUK1 isoform 2 (UniProt Q16774) | -0.126 | -0.029 | -0.059 | -0.064 | 0.065 | -0.002 | 0.031 | 0.044 | -0.094 | 0.122 |
| GNAS (UniProt Q5JWF2) | -0.133 | -0.009 | 0.002 | -0.004 | -0.058 | -0.022 | -0.043 | -0.018 | -0.007 | -0.045 |
| FUCA2 (UniProt Q9BTY2) | 0.004 | -0.037 | -0.499 (active) | 0.013 | -0.03 | -0.033 | 0.042 | 0.032 | 0.032 | -0.551 (active) |
| HEXA (UniProt P06865) | -0.025 | -0.06 | -0.156 | 0.006 | -0.028 | -0.02 | 0.056 | -0.013 | -0.037 | -0.022 |
| IFRD1 (UniProt O00458) | -0.035 | -0.275 | -0.058 | -0.009 | -0.08 | -0.25 | -0.035 | 0.175 | 0.022 | -0.016 |
